# Measured values reported in PubChem BioAssay AID588405 (Sanford-Burnham Center for Chemical Genomics, 2011).
# About 6,200 (1.7%) of roughly 360,000 compounds were called active. For the sample, actives were picked, then their nearest neighbours and some compounds at random. A number with no mark means an inactive call.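 How the source made its calls: active means inhibition of at least 50% at 20 µM; inactive means the rest.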
# Assay: inhibition of PEG-3 promoter activity – cell-based, HeLa, luciferase luminescence, primary screen (AID 588405)
# Details: HeLa PEG-Prom luciferase reporter, overnight, at 20 µM, active compounds read high
row,Structure (SMILES),inhibition
1,Cc1cn([C@H]2C[C@H](O)[C@@H](/C=C/C(=O)NCCCc3ccccc3)O2)c(=O)[nH]c1=O,9.64%
2,COc1cc(F)ccc1-c1cc(C(=O)NCC2CCCCC2)[nH]n1,-33.4%
3,COc1ccc(CCNC(=O)CN(c2ccccc2)S(C)(=O)=O)cc1OC,18.5%
4,CN(C)c1ccc(C2N(C)C(=O)c3ccccc3N2C)cc1 (stereo not drawn),17.6%
5,Cc1cc(C)n(CC(O)COc2ccc(C(C)(C)C)cc2)n1 (stereo not drawn),-28.6%
6,COc1ccc(-c2nn(-c3ccccc3)cc2/C=C2/SC(=S)N(CCCC(=O)O)C2=O)c(C)c1,60.7% (active)
7,N#Cc1cccc(NC(=O)c2cc(C3CCCCN3C(=O)CCc3ccccc3)on2)c1 (stereo not drawn),23.6%
8,CC(C)C[C@H]1CNC(=S)N1C[C@H]1CCCN1C[C@H](Cc1ccc(O)cc1)N1C[C@H](Cc2ccc(O)cc2)N(CC2CCCCC2)C1=S,99.5% (active)
9,O=C(CN1CCCCCC1)NCCN1C(=O)S/C(=C\c2ccccc2Cl)C1=O,3.28%
10,O=C1c2ccccc2C2=Nc3ccccc3SC(c3ccccc3F)C12 (stereo not drawn),50.8% (active)
11,CN(C)S(=O)(=O)c1cccc(C(=O)OCC(=O)N2CCCC2=O)c1,-2.53%
12,Cc1ccc2nc(-c3ccncc3)cc(C(=O)Nc3ccc(OC(F)F)cc3)c2c1,27.7%
13,CCc1nc2ccc(C(=O)NCc3ccc(OC)cc3)cn2c1N(CC)Cc1cccc(Br)c1,19.4%
14,Cc1cccc(-c2nc3ccc(C(=O)NCCN4CCN(C)CC4)cc3nc2-c2cccc(C)c2)c1,103% (active)
15,O=C(CCn1c(=S)[nH]c2cc3c(cc2c1=O)OCO3)NCc1ccc(Cl)cc1,9.93%
16,CC1(C(=O)O)CCCN(C(=O)/C=C/c2ccccc2)C1 (stereo not drawn),5.91%
17,COc1ccc(-c2[nH]ncc2/C=N/NC(=O)c2cc(Br)ccc2O)c(OC)c1,5.43%
18,COc1ccc(NC(=O)C2(C)Cc3c(-c4cccc(NC(C)=O)c4)ccnc3O2)cc1 (stereo not drawn),-10.2%
19,CCCOc1ccc(/C=N/NC(=O)C2CC2)c(OCCC)c1,-4.16%
20,Cc1c(C(=O)NCc2ccc(C#N)cc2)sc(=O)n1Cc1ccc(C(=O)N(C)C)cc1,7.87%
21,CCN(CC)CCN(C(=O)c1cc(Cl)sc1Cl)c1nc2cc3c(cc2s1)OCO3,-57.9%
22,Cc1c(C)n(Cc2ccc(Cl)cc2)c2ccc(C(=O)NCCCN3CCOCC3)cc12,47.1%
23,C#CCCOC(=O)N1C2=NC(C(=O)OC)=C(C(=O)OC)[C@@H]3N(C)c4ccc(OC)cc4[C@]23C[C@H]1C(=O)OC,-3.24%
24,CC(NC(=O)C(C)(C)C)C(c1cccs1)N1CCN(Cc2ccccc2)CC1 (stereo not drawn),3.48%
25,COc1ccc(-c2oc3ncnc(NCCCO)c3c2-c2ccc(OC)cc2)cc1,56.5% (active)
26,Cc1ccc(C(=O)N/C(=C\c2ccco2)C(=O)NC2CCS(=O)(=O)C2)cc1 (stereo not drawn),16.9%
27,O=C(O)C(=Cc1ccc([N+](=O)[O-])cc1)CCc1ccccc1,-9.17%
28,COc1ccc(Cl)cc1-c1cc(C(=O)Nc2cc(OC)c(OC)c(OC)c2)[nH]n1,33.8%
